Data on 9 molecules can be found in article PMC11062922 (Nature Chemical Biology, 2023).

Molecules are shown by their SMILES. Read-outs that look alike come from different tables or passages of the source.

Design in all cases: species or system human, MV4-11 + K-562 + COLO205 + SK-N-BE2 + OVCAR-8
The test system of experiment [1] is DYRK1A. Conditions: read-out: apparent Kd, compound concentrations: 100 nM and 1000 nM (sheet 'Samples'), n = 1.
The subject of experiment [2] is FER. To be noted: read-out: apparent Kd, n = 1.
Experiment [3] relates to FLT3. Conditions: read-out: apparent Kd, n = 1.
For experiment [4], the system named is LATS1. Conditions: read-out: apparent Kd, n = 1.
Experiment [5] has as its system MARK4. To be noted: read-out: apparent Kd, n = 1.
Experiment [6] relates to MYLK3. Conditions: read-out: apparent Kd, n = 1.
The test system of experiment [7] is PIP4K2C. Conditions: read-out: apparent Kd, n = 1.
The test system of experiment [8] is PLK4. To be noted: read-out: apparent Kd, n = 1.
Experiment [9] concerns PRKAA1. Conditions: read-out: apparent Kd, n = 1.
In experiment [10] the test system is PTK2B. To be noted: read-out: apparent Kd, n = 1.
In experiment [11] the test system is PTK2. To be noted: read-out: apparent Kd, n = 1.
The subject of experiment [12] is RPS6KA6. Conditions: read-out: apparent Kd, n = 1.
Experiment [13] concerns STK10. To be noted: read-out: apparent Kd, n = 1.
The test system of experiment [14] is CDK7. To be noted: read-out: apparent Kd, n = 1.
Experiment [15] concerns ERCC2. To be noted: read-out: apparent Kd, n = 1.
For experiment [16], the system named is PRKCQ. To be noted: read-out: apparent Kd, n = 1.
Experiment [17] has as its system PRKD3. Conditions: read-out: apparent Kd, n = 1.
For experiment [18], the system named is PRKD2. Conditions: read-out: apparent Kd, n = 1.
Experiment [19] relates to PRKCD. To be noted: read-out: apparent Kd, n = 1.
Where [20] appears, read: compound concentrations:100 nM and 1000 nM (sheet 'Samples').

Regarding `COc1ccc(Nc2ncc(C#N)c(Nc3ccccc3C(N)=O)n2)cc1N1CCN(C)CC1.Cl` [GSK1558669A], the potency estimated from few doses in [1] (CATDS: 6.6106373934709103E-3) is 0.954 µM; in experiment [2] (compound concentrations: 100 nM and 1000 nM (sheet 'Samples'), CATDS: 1.1172004845485001E-2), 0.137 µM; in experiment [3] (compound concentrations: 100 nM and 1000 nM (sheet 'Samples'), CATDS: 2.0604812795468701E-2), 0.0351 µM; in experiment [4] (compound concentrations: 100 nM and 1000 nM (sheet 'Samples'), CATDS: 9.7361630406248897E-3) it was 0.205 µM; in [5] (compound concentrations: 100 nM and 1000 nM (sheet 'Samples'), CATDS: 1.5249165601859399E-2), 0.0644 µM; in experiment [6] (compound concentrations: 100 nM and 1000 nM (sheet 'Samples'), CATDS: 2.6075418388892199E-2), 0.0231 µM. Moreover, the potency estimated from few doses was 2.24 µM in experiment [7] (compound concentrations: 100 nM and 1000 nM (sheet 'Samples'), CATDS: 5.8169442722308101E-3); 0.415 µM in [8] (compound concentrations: 100 nM and 1000 nM (sheet 'Samples'), CATDS: 7.9359519159901901E-3); 0.0366 µM in experiment [9] (compound concentrations: 100 nM and 1000 nM (sheet 'Samples'), CATDS: 2.0149023571651901E-2); 0.0845 µM in experiment [10] (compound concentrations: 100 nM and 1000 nM (sheet 'Samples'), CATDS: 1.3529380969040701E-2); 0.00926 µM in [11] (compound concentrations: 100 nM and 1000 nM (sheet 'Samples'), CATDS: 4.75918589440152E-2); 0.0343 µM in [12] (compound concentrations: 100 nM and 1000 nM (sheet 'Samples'), CATDS: 2.0856200348519E-2). Further, in [13] (compound concentrations: 100 nM and 1000 nM (sheet 'Samples'), CATDS: 1.0596963300075399E-2), the potency estimated from few doses was 0.159 µM.

Take `Cl.Nc1c(C(=O)c2cccc(C#CCN3CCCCC3)c2)cnn1-c1ccc(F)cc1` [RO1154461-001]: the potency estimated from few doses is 0.0741 µM in experiment [14] (compound concentrations: 100 nM and 1000 nM (sheet 'Samples'), CATDS: 4.6552483673456102E-2); 0.0632 µM in experiment [15] (compound concentrations: 100 nM and 1000 nM (sheet 'Samples'), CATDS: 5.2130998617594002E-2); 0.0689 µM in [2] (compound concentrations: 100 nM and 1000 nM (sheet 'Samples'), CATDS: 4.9023130772968097E-2); 1.78 µM in experiment [4] (compound concentrations: 100 nM and 1000 nM (sheet 'Samples'), CATDS: 1.0207334677420601E-2); 1.35 µM in experiment [5] (compound concentrations: 100 nM and 1000 nM (sheet 'Samples'), CATDS: 1.0984902394488599E-2); 1.91 µM in experiment [7] (compound concentrations: 100 nM and 1000 nM (sheet 'Samples'), CATDS: 1.00291751764076E-2). Besides, the potency estimated from few doses in [8] (compound concentrations: 100 nM and 1000 nM (sheet 'Samples'), CATDS: 1.52727578092353E-2) is 0.534 µM; in experiment [9] (compound concentrations: 100 nM and 1000 nM (sheet 'Samples'), CATDS: 1.6696552241267201E-2) it was 0.436 µM; in experiment [16] (compound concentrations: 100 nM and 1000 nM (sheet 'Samples'), CATDS: 1.06314955132201E-2), 1.52 µM; in experiment [17] (compound concentrations: 100 nM and 1000 nM (sheet 'Samples'), CATDS: 9.8039284052072601E-3), 2.11 µM; in experiment [10] (compound concentrations: 100 nM and 1000 nM (sheet 'Samples'), CATDS: 4.70772148713983E-2), 0.0729 µM; in [11] (compound concentrations: 100 nM and 1000 nM (sheet 'Samples'), CATDS: 1.89593095974224E-2), 0.333 µM. The potency estimated from few doses in [12] (compound concentrations: 100 nM and 1000 nM (sheet 'Samples'), CATDS: 1.98632860807328E-2) was 0.303 µM; in [13] (compound concentrations: 100 nM and 1000 nM (sheet 'Samples'), CATDS: 1.0028252220669101E-2), 1.91 µM.

With `Cc1cccc(-c2nc(Nc3ccncc3)c3sccc3n2)n1` [GW869641X], the results for the potency estimated from few doses in experiment [18] (setting [20]), in experiment [17] (setting [20]) and in experiment [13] (setting [20]) were 0.0014 µM, 0.00356 µM and 1.73 µM, respectively.

`CCn1c(-c2nonc2N)nc2c(C#CC(C)(C)O)nc(OC[C@@H](N)c3ccccc3)cc21` [GSK938890A]: the potency estimated from few doses in experiment [1] (CATDS: 4.9269048258553202E-2) was 2.06 µM; in [4] (compound concentrations: 100 nM and 1000 nM (sheet 'Samples'), CATDS: 6.3165054409109203E-2), 0.513 µM.

As for `Cc1ccc2c(-c3ccncc3)c(-c3ccc(F)cc3)nn2c1.Cl` [GW461484A], the potency estimated from few doses in [14] (setting [20]) is 0.288 µM; in experiment [15] (setting [20]), 0.214 µM; in experiment [2] (setting [20]) it was 0.259 µM; in [7] (setting [20]), 1.56 µM; in [8] (setting [20]), 0.428 µM; in [9] (setting [20]), 0.773 µM. Further, the potency estimated from few doses in experiment [17] (setting [20]) was 2.11 µM; in experiment [10] (setting [20]), 0.354 µM; in experiment [11] (setting [20]), 0.462 µM; in experiment [12] (setting [20]), 0.248 µM.

As for `CCn1c(-c2nonc2N)nc2c(C#CC(C)(C)O)nc(OCCN)cc21.CCn1c(-c2nonc2N)nc2c(C#CC(C)(C)O)nc(OCCN)cc21.Cl.Cl` [GSK902056A], the potency estimated from few doses in experiment [4] (setting [20]) was 0.0702 µM; in [19] (setting [20]) it was 0.373 µM; in experiment [16] (setting [20]) it was 0.0509 µM.

As for `CNC(=O)c1ccccc1Nc1nc(Nc2ccc(N3CCOCC3)cc2)ncc1Cl.Cl` [GSK1576028A], the potency estimated from few doses is 0.484 µM in experiment [2] (setting [20]); 0.616 µM in experiment [3] (setting [20]); 0.132 µM in experiment [4] (setting [20]); 1.37 µM in experiment [5] (setting [20]); 0.786 µM in experiment [6] (setting [20]); 0.0134 µM in [8] (setting [20]). Besides, the potency estimated from few doses in experiment [9] (setting [20]) was 0.629 µM; in [10] (setting [20]), 0.0418 µM; in experiment [11] (setting [20]) it was 0.00808 µM; in experiment [13] (setting [20]) it was 0.681 µM.

For `CONC1=NC(=O)/C(=C/c2ccc3ncccc3c2)S1` [RO4613269-000], the potency estimated from few doses in experiment [1] (CATDS: 0.14801064181583801) was 1.1 µM.

With `CCn1c(-c2nonc2N)nc2c(-c3ccccc3)ncc(OCCCN)c21.CCn1c(-c2nonc2N)nc2c(-c3ccccc3)ncc(OCCCN)c21.O=C(O)C(F)(F)F.O=C(O)C(F)(F)F` [GSK260205A], the potency estimated from few doses in experiment [4] (compound concentrations: 100 nM and 1000 nM (sheet 'Samples'), CATDS: 3.5695697906411097E-2) was 0.734 µM; in [19] (compound concentrations: 100 nM and 1000 nM (sheet 'Samples'), CATDS: 3.0969413640761199E-2), 1.16 µM; in [18] (compound concentrations: 100 nM and 1000 nM (sheet 'Samples'), CATDS: 3.1729313210787799E-2), 1.07 µM; in experiment [17] (compound concentrations: 100 nM and 1000 nM (sheet 'Samples'), CATDS: 2.8953203938898799E-2), 1.51 µM.
